Measured values: PubChem BioAssay AID504465 (National Center for Advancing Translational Sciences (NCATS), 2011)
Screen size: about 2,100 compounds; about 210 (10%) were called active. About 53% were inconclusive and are not listed. Calls come from the whole dose curve; as a rule, active = well fitted inhibition curve with a large enough effect; inconclusive = small, poorly fitted or top-dose-only effect, or effect the other way; inactive = no such curve, though single readings can be large or run the other way. The list shows a part of the results. Where a call stands in place of a potency, no number is given.
Potency is the fitted concentration of half-maximal effect.

Test: IN Cell qHTS Assay for Inhibitors of the mTORC1 Signaling Pathway in MEF (Tsc2-/-, p53-/-) Cells: Sytravon; note: nearly all actives have a fitted effect of over 60% in size
Conditions: phospho-rpS6 immunofluorescence, 24 h; series mostly up to 38.3 µM
Method in brief: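 Tsc2-/-, p53-/- MEFs (empty-vector) treated with compound 24 h at 37 degree Celsius, then fixed and stained for phospho-rpS6 Ser235/236 (Alexa-488) plus Hoechst. Reported as % positive cells, thresholds set against 7.5 nM rapamycin and DMSO wells.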
With CC(C)Oc1ccc(CNC(=O)CCn2c(=O)c3cccn3c3ccc(F)cc32)cc1 the Potency was “inactive”. For Cc1ccccc1C(=O)N1CCN(CCc2ccccn2)CC1, the Potency was “inactive”. For O=C1Nc2ccccc2Oc2cc(Oc3ccccc3)ccc21, the Potency was “inactive”. With COc1ccc(Br)c(C(=O)Nc2cc3c(cc2N2CCCC2)n(C)c(=O)c(=O)n3C)c1 the Potency was “inactive”. For Cc1ccc(NC(=O)CCS(=O)(=O)c2ccc3nc(C)sc3c2)cc1, the Potency was “inactive”. For CCC(C)NC(=O)c1sc2nc(C)c(C(=O)Nc3ccc(C)cc3C)c(-c3ccc(Cl)cc3)c2c1N (stereo not given), the Potency was “inactive”. For COc1cccc(-n2c(SCC(=O)Nc3c(C)cc(C)cc3C)nc3c([nH]c4ccccc43)c2=O)c1, the Potency was “inactive”. For O=C1CC(c2ccccc2)Cc2[nH]c(=O)c(-c3nc(-c4cccc(Cl)c4)cs3)cc21 (stereo not given), the Potency was “inactive”. For CCCN1C(=O)c2[nH]nc(-c3ccccc3O)c2C1c1ccc(OCc2ccccc2)c(OC)c1 (stereo not given), the Potency was “inactive”. For COc1ccc(Cl)cc1NC(=O)CCn1nc(C)cc1C, the Potency was “inactive”. With Cc1ccc(C)c(Cn2c(=O)n(CCCCCC(=O)NCc3ccc4c(c3)OCO4)c(=O)c3sccc32)c1 the Potency was “inactive”. For Cc1sc2ncn(CC(=O)N3CCN(c4ccc(Cl)cc4)CC3)c(=O)c2c1S(=O)(=O)N1CCN(c2ncccn2)CC1, the Potency was “inactive”. In the case of COc1ccc(NC(=O)CN2C(=O)C(=O)c3ccccc32)c(OC)c1, the Potency is reported as “inactive”. With COc1ccccc1N1CCN(C(=O)c2ccc3c(c2)CCN3S(=O)(=O)c2ccccc2)CC1 the Potency was “inactive”. For Cc1cc(C)cc(NC(=O)C(=O)NCC(c2ccc3c(c2)OCO3)N2CCN(C)CC2)c1 (stereo not given), the Potency was “inactive”. In the case of COc1ccccc1CN1CCC(CNC(=O)c2cnn(-c3ccccc3Cl)c2C2CCN(C(=O)OC(C)(C)C)CC2)CC1, the Potency is reported as “inactive”. With Cc1cccc(CS(=O)(=O)c2ncc(Cl)c(C(=O)NCc3ccccc3)n2)c1 the Potency was 18.5 µM (active). With CS(=O)(=O)c1ncc(Cl)c(C(=O)N2CCN(c3cccc(Cl)c3)CC2)n1 the Potency was 0.521 µM (active). With CCCCc1ccc(C(=O)Nc2ccc3nc(N4CCN(CC)CC4)cc(C)c3c2)cc1 the Potency was 2.61 µM (active). In the case of CCOc1cc(CNC(=O)c2ccc(C)c(NC(=O)c3nsc4ccccc34)c2)ccc1OC, the Potency is reported as “inactive”. In the case of COc1ccccc1Cc1nc2ccccc2nc1SCC(=O)N1CCCCC1, the Potency is reported as “inactive”. For Cc1ccc2[nH]c(=O)c3cc(C(=O)NCCCN4CCC(C)CC4)sc3c2c1, the Potency was 5.85 µM (active). For COc1ccccc1N1CCN(C(=O)CSc2nc3ccccc3nc2Cc2ccc(C)cc2)CC1, the Potency was “inactive”. In the case of CC(C)Cc1cc(C(=O)NCc2ccc(Cl)cc2)no1, the Potency is reported as “inactive”. In the case of O=C(Nc1ccc(Cl)c(C(F)(F)F)c1)c1ccc2c(c1)CCN2S(=O)(=O)c1ccccc1, the Potency is reported as “inactive”. For Brc1ccc(Nc2c3c(nc4nncn24)CCC3)cc1, the Potency was 10.4 µM (active). For Cc1ccc(-c2nc(S(=O)(=O)c3ccc(C)cc3)c(N3CCN(c4ccccc4)CC3)o2)cc1, the Potency was “inactive”. For CCOc1ccc(Nc2nc(N)c(C(=O)c3ccccc3Cl)s2)cc1, the Potency was “inactive”. For Cc1ccc(N=C2NC(=O)CC(C(=O)Nc3cc(C(F)(F)F)ccc3Cl)S2)cc1 (stereo not given), the Potency was “inactive”. For CCOC(=O)c1ccc(N2C(=O)c3n[nH]c(-c4cccs4)c3C2c2cccc(F)c2)cc1 (stereo not given), the Potency was 13.1 µM (active). In the case of COC(=O)c1c(C)oc2ccc(N(C(=O)c3ccncc3)S(=O)(=O)c3cc(C)ccc3C)cc12, the Potency is reported as “inactive”. With CCc1ccc(NC(=O)C2CCCN(S(=O)(=O)c3c(C)noc3/C=C/N(C)C)C2)cc1 (stereo not given) the Potency was “inactive”. In the case of O=S(=O)(NCC(c1ccco1)S(=O)(=O)c1cccs1)c1ccc(Cl)cc1 (stereo not given), the Potency is reported as “inactive”. For CCOc1ccccc1NC(=O)Cn1ccn(Cc2ccc(C)cc2)c(=O)c1=O, the Potency was “inactive”. In the case of CCOC(=O)c1cnc2ccc(C)cc2c1Nc1ccc(OCc2ccccc2Cl)cc1, the Potency is reported as “inactive”. In the case of CCOc1cc(CNCCSc2nnnn2-c2ccccc2)ccc1OC, the Potency is reported as “inactive”. In the case of COc1ccccc1NC(=O)C1=C(C)Nc2nc(-c3ccco3)nn2C1c1cccc(C)c1 (stereo not given), the Potency is reported as “inactive”. For CCc1c(C)nc2nc(-c3ccccc3)nn2c1NCc1ccc(C)cc1, the Potency was “inactive”. In the case of CCC(C)NC(=O)c1ccc2c(c1)N=C(C)c1cc(C)ccc1S2 (stereo not given), the Potency is reported as “inactive”. With Cc1cccc(N2CCN(C(=O)Cn3c(=O)c4cccn4c4ccc(F)cc43)CC2C)c1 (stereo not given) the Potency was “inactive”. With Cc1ccc(Cl)cc1-n1ncc2c(NC3CCCCCC3)ncnc21 the Potency was “inactive”. In the case of Cc1ccc(NC(=O)c2ccc(F)c(S(=O)(=O)NCCc3ccccc3)c2)cc1F, the Potency is reported as “inactive”. With COc1ccc(C(=O)CC2(O)C(=O)N(Cc3cccc(C(F)(F)F)c3)c3ccccc32)cc1 (stereo not given) the Potency was 4.65 µM (active). With Cc1ccc(CN2C(=O)C(=O)c3cc(Br)cc(C)c32)cc1 the Potency was 5.85 µM (active). For COCCn1c(=N)c(C(=O)NCc2ccco2)cc2c(=O)n3cc(C)ccc3nc21, the Potency was 13.1 µM (active). For CCc1ccc(NC(=O)c2ccc(F)c(S(=O)(=O)NCc3ccc(Cl)c(Cl)c3)c2)cc1, the Potency was “inactive”. For CCOc1ccc(CNCc2c(C(=O)O)n(Cc3ccccc3C)c3cc(OC)ccc23)cc1OC, the Potency was “inactive”. In the case of CCN1CCN(c2cc(C)c3cc(NC(=O)/C=C/c4ccc(C)cc4)ccc3n2)CC1, the Potency is reported as 5.21 µM (active). In the case of CCc1ccc(-n2nc(C)c3c(C(=O)Nc4cc(OC)cc(OC)c4)cc(C)nc32)cc1, the Potency is reported as “inactive”. In the case of Cc1ccc(-c2nc(-c3cccs3)c(-c3cccs3)[nH]2)cc1, the Potency is reported as “inactive”. For O=C(Nc1ccc(F)cc1)Nc1nnc(SCC(=O)N2CCCCC2)s1, the Potency was “inactive”. For CSc1ccc(CCNC(=O)C(C)n2nc(C)c3sc4ccccc4c3c2=O)cc1 (stereo not given), the Potency was 1.17 µM (active). For COc1ccc(Nc2c3c(nc4ccc(NC(=O)/C=C/c5cc(OC)c(OC)c(OC)c5)cc24)CCCC3)cc1OC, the Potency was 1.47 µM (active). For CCCCCC(=O)Nc1ccc(NC(=O)c2cc3ccccc3o2)c(OC)c1, the Potency was 18.5 µM (active). For CC(C)CN(CC(C)C)S(=O)(=O)c1ccc(C(=O)Nc2sc3c(c2C(N)=O)CCN(C(C)C)C3)cc1, the Potency was “inactive”. With CS(=O)(=O)c1ncc(Cl)c(C(=O)N(Cc2ccc(Cl)cc2)Cc2ccco2)n1 the Potency was 2.33 µM (active). With CCCS(=O)(=O)N1CC(=O)N(c2ccccc2C)C(C)(C(=O)NC2CCCC2)C1 (stereo not given) the Potency was “inactive”. For CCc1ccccc1NC(=O)CCNS(=O)(=O)c1ccc2c(c1)CCN2C(=O)C1CC1, the Potency was “inactive”. With O=C1c2[nH]nc(-c3ccccc3O)c2C(c2ccc(Cl)cc2)N1CCc1ccccc1 (stereo not given) the Potency was “inactive”. For CCCn1c2ccccc2c2cnn(CC(=O)N(CCCOC)Cc3ccco3)c(=O)c21, the Potency was “inactive”. In the case of COc1ccc(NS(=O)(=O)c2ccc3c(c2)CCCN3C(=O)C2CCC2)cc1OC, the Potency is reported as “inactive”. For Cc1ccccc1CNCCCSc1nnnn1-c1ccccc1, the Potency was “inactive”. With O=C(c1cc(-c2cccc(Cl)c2)on1)N1CCN(c2ccccc2)CC1 the Potency was “inactive”. With COc1ccc(NC(=O)CSc2nc(-c3ccco3)cc(C(F)(F)F)n2)cc1Cl the Potency was “inactive”. With Cc1cccc(C(CC(=O)NCC2(c3ccccc3)CCCC2)c2ccccc2)c1O (stereo not given) the Potency was “inactive”. With CC(=O)c1ccc(NC(=O)CC2Nc3cccc4cccc(c34)NC2=O)cc1 (stereo not given) the Potency was “inactive”. With CC(Sc1nc2c([nH]c3ccccc32)c(=O)n1-c1ccccc1)c1ccccc1 (stereo not given) the Potency was “inactive”. In the case of COc1ccc(NC(=O)C2CCCN(S(=O)(=O)c3cccc4nonc34)C2)cc1Cl (stereo not given), the Potency is reported as “inactive”. In the case of CCN(CC)CCn1c(=N)n(CCOc2ccccc2Cl)c2ccccc21, the Potency is reported as 3.69 µM (active). For O=C(Nc1ccc(C(F)(F)F)cc1)c1cc(S(=O)(=O)NC2CCCCC2)ccc1F, the Potency was “inactive”. For Cc1ccc(Cl)cc1N1CCN(C(=O)c2ccc3c(c2)N(Cc2ccc(F)cc2)CCS3)CC1, the Potency was “inactive”. In the case of Cc1ccc(NC(=O)c2nc(S(=O)(=O)Cc3cccc(C)c3)ncc2Cl)cc1, the Potency is reported as 6.56 µM (active). For CCOc1cc(CNc2ccc(O)cc2)cc(Cl)c1OCc1ccccc1, the Potency was “inactive”. In the case of CCN1CCc2nc3sc(C(=O)Nc4cccc(Cl)c4C)c(N)c3cc2C1, the Potency is reported as “inactive”. In the case of CCOC(=O)c1ccc2c(c1)N(Cc1cccc([N+](=O)[O-])c1)C(=O)c1ccccc1S2, the Potency is reported as “inactive”. In the case of CCS(=O)(=O)c1ncc(Cl)c(C(=O)NCc2ccc(OC)cc2)n1, the Potency is reported as 3.29 µM (active). With Cc1ccccc1Cn1nnc2c(=O)[nH]c(C3CCN(C(=O)c4ccccc4Cl)CC3)nc21 the Potency was “inactive”. In the case of CCn1ccc2cc(S(=O)(=O)N3CCCN(C(=O)NCC(C)C)CC3)ccc21, the Potency is reported as “inactive”. For O=c1c(-c2cc(-c3ccc(F)cc3)nc3c2COc2ccc(Cl)cc2-3)coc2ccc(F)cc12, the Potency was “inactive”. For CCCCOc1cccc(C2c3c(-c4cc(C)ccc4O)n[nH]c3C(=O)N2CCOC)c1 (stereo not given), the Potency was “inactive”. For CCc1ccccc1NS(=O)(=O)c1ccc2[nH]cc(C(=O)NC3CCCC3)c(=O)c2c1, the Potency was “inactive”. In the case of COc1cc(CNC(=O)c2ccc3nc(Cc4ccccc4)oc3c2)cc(OC)c1OC, the Potency is reported as “inactive”. In the case of CC(=O)N1CCOc2cc(S(=O)(=O)Nc3c(C)cccc3C(C)C)c(Cl)cc21, the Potency is reported as “inactive”. For CCCN(CCC)CCCNC(=O)c1cc2c(-c3ccc(OC)c(OC)c3)nn(C)c2s1, the Potency was 16.5 µM (active). With CC1CCc2nc3ncn(CC(=O)Nc4cccc(C#N)c4)c(=O)c3cc2C1 (stereo not given) the Potency was “inactive”. In the case of CCc1ccc(CNC(=O)COc2cc(=O)n(CC)c3ccccc23)cc1, the Potency is reported as “inactive”. In the case of CCOc1cccc(NC(=O)CSc2ncc(-c3ccc(Cl)cc3)[nH]2)c1, the Potency is reported as “inactive”. For CC(=O)c1ccc(N2CCN(C(=O)C3CCCN(S(=O)(=O)c4ccc(Br)s4)C3)CC2)cc1 (stereo not given), the Potency was “inactive”. For COc1cccc(-c2nc3c(c(SCC(=O)Nc4cccc(C)c4C)n2)Cc2c(CO)cnc(C)c2O3)c1, the Potency was “inactive”. In the case of Cc1ccc2nc3sc(C(=O)Nc4ccc(F)cc4)cc3cc2c1, the Potency is reported as 2.33 µM (active).
